# High-throughput results (PubChem)
# Rows were chosen to be rich in hits. Some 20% of all compounds tested hit in one or more screens of this group.
# Pf growth 96h – P. falciparum growth inhibition at 96 hours; AID 504834; P. falciparum luciferase reporter growth, 96 h; Potency, µM (highest dose often 28.7 µM), for inactives: at the highest dose activity change, negative = inhibition, hits mostly inhibitors; 6.9% of 320,000 active; further: potency means the concentration at half of the fitted maximal effect; on the % scale 0 is the no-effect control and ±100 the full control effect
#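 96 h incubation, 37 C, 5% CO2, of luciferase-reporter P. falciparum-infected RBCs (2% hematocrit, 0.05% parasitemia final) with test compounds; endpoint luminescence.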
# HCMV antiviral – blocks human cytomegalovirus replication; AID 1259415; 4.5% of 410,000 active; activity change, negative = inhibition, % at 57.5 µM; HFF cells, HCMV-luciferase reporter, 72 h; hits give low values; in the data active means activity change below about -60%; inconclusive means no clear call, values can overlap the other calls; inactive means above about -39%; further: on the % scale 0 is the no-effect control and ±100 the full control effect
#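 Inhibition of viral replication was scored as loss of reporter luminescence in HFFs infected with HCMV-luciferase (MOI 1 PFU/cell) for 72 h; compounds tested at 2 doses, normalized to buffer and Salinomycin controls.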
# Cycloheximide cs – counter-screen hit for Shiga toxin inhibitors, cycloheximide | max response, % | 12% of 300,000 active | cell reporter, cycloheximide protein synthesis inhibition counterscreen; in the data active means max response mostly above about 13%, no sharp cut-off; inactive means mostly below about 14%; further: read at 38.3 µM for the half of the compounds with a filed dose; 0% is about no effect
# Shiga inhibitor – blocks Shiga toxin action in Vero cells; AID 2315; inhibition, % at 38.7 µM; Vero cells, Shiga toxin protein synthesis inhibition reporter; 9.2% of 290,000 active; in the data active means inhibition mostly above about 28%, no sharp cut-off; inactive means mostly below about 43%; further: 0% is about no effect
# Pf growth 48h – P. falciparum growth inhibition at 48 hours (one generation) | P. falciparum luciferase growth in erythrocytes, 48 h | Potency, µM (top dose mostly 28.7 µM), without a hit: at the top dose activity change, negative = inhibition, most hits filed as inhibitors | 5.9% of 310,000 active; further: potency means the concentration at half of the fitted maximal effect; on the % scale 0 is the no-effect control and ±100 the full control effect
#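 First compound was added to culture medium, then infected red cells at 0.1% parasitemia and 2% hematocrit (final). After incubation at 37 C under 5% CO2, luciferase detection reagent was dispensed and light output recorded.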
# * = called active by the depositor; ? = inconclusive; / = not tested or not shown. Unless noted, the call rests on the fitted dose curve; in most records, active means well fitted inhibition curve with a large enough effect; inconclusive means small, poorly fitted or top-dose-only effect, or another doubt; inactive means no such curve, though single readings can be large or run the other way.
SMILES,Pf growth 96h,HCMV antiviral,Cycloheximide cs,Shiga inhibitor,Pf growth 48h
COc1cccc(NC(=O)Nc2cccn(Cc3ccc(C)cc3)c2=O)c1,4%,?,1,-7,?
Clc1ccc2c(c1)C(c1ccccc1Cl)=NCc1nnc(N3CCN(CCSc4ccccc4)CC3)n1-2,31%,19,0,-16,-7%
Cc1ccc(S(=O)(=O)NNC(=S)Nc2ccc(Cl)cc2)cc1,-2%,-12,0,4,-7%
CCOc1ccc(S(=O)(=O)N2CCN(S(=O)(=O)c3ccc(C)c(C)c3)CC2)cc1,23%,6,-6,-3,-10%
C=CCn1c(O)c(N=NC(=S)Nc2ccc(OC)cc2)c2ccccc21,0%,-72*,-5,-15,10µM*
COc1ccc(-c2[nH]c(-c3ccc(F)cc3)nc2SCC(=O)NC2CCCC2)cc1,?,-4,-1,-5,-23%
Cc1nn(CC(=O)N/N=C/c2ccc3c(c2)OCO3)c(C)c1Br,0%,-11,-2,-4,-9%
CCCOc1ccc(/C=N/Nc2ccccn2)cc1OC,440%,20,50*,88*,198%
CCCNC(=O)C(C)n1c2ccccc2c2nc(=O)cc(C)n21 (centres undefined),30%,/,-4,-19,/
CC1(C)CC(=O)C2=C(C1)Nc1ccccc1[S@]2=O,30%,11,-1,11,5%
CCC(=O)N1c2ccc(S(=O)(=O)NCc3ccccc3)cc2CC1C (centres undefined),36%,?,36*,19,25%
NS(=O)(=O)c1ccc(CCNC(=O)c2ccc3nc4ccc(Cl)cc4c(=O)n3c2)cc1,6%,-31,21,-2,12µM*
COCCOC1CCN(C(=O)c2cc(COc3ccc(-n4cncn4)cc3)on2)CC1,-2%,25,0,-31,14%
CCCCOc1ccc(C(C)NC(=O)c2cccc(Nc3nc4ccccc4n4nnnc34)c2)cc1 (centres undefined),/,-98*,/,/,/
CCOC(=O)NNc1ccc(C(F)(F)F)cn1,23%,24,-1,-1,100%
O=C(NCc1ccc(Cl)cc1)c1cc(-c2ccc(F)cc2)on1,/,-9,/,/,/
Cc1cccc(NC(=S)NC2CC3CCC(C2)N3Cc2ccco2)c1C (centres undefined),?,-25,-3,-8,-15%
CCOC(=O)CC(=O)Nc1nc2ccccc2s1,?,70,14,31,13%
CN1CCN(C(CNC(=O)C(=O)Nc2cccc(Cl)c2)c2ccc3c(c2)OCO3)CC1 (centres undefined),/,-24,/,/,/
O=C(COC(=O)/C=C/c1ccc2c(c1)OCO2)NCc1ccc(F)cc1,/,-64*,/,/,/
COc1cc(OC)c(NS(=O)(=O)c2cc3c(cc2C)N(C(C)=O)CCO3)cc1Cl,/,-8,/,/,/
Cc1ccc(CNC(=O)c2ccc(N3CCC4(CC3)CC(c3cccc(Br)c3)=NO4)c(NC(=O)c3ccccc3)c2)cc1,?,-30,/,/,9.3µM*
Cc1snc(SCC(=O)c2ccc([N+](=O)[O-])cc2)c1C#N,0%,-5,30*,64*,?
CCC(=O)NC(c1ccccc1OC)c1ccc2cccnc2c1O (centres undefined),-4%,/,9,19,4.1µM*
Cc1ccc(NC(=O)CCc2c[nH]c3ccccc23)nc1,?,-74*,11*,35*,?
SMILES,Pf growth 96h,HCMV antiviral,Cycloheximide cs,Shiga inhibitor,Pf growth 48h
CC(=O)NC(c1ccc(C)cc1)c1cc(Cl)c2cccnc2c1O (centres undefined),29%,-102*,-2,-7,?
Nc1ccc(-c2nc3ccccc3[nH]2)cc1,117%,127,33*,102*,114%
Cc1cc(C)cc(NC(=O)Nc2cc(-c3ccccc3)nn2C)c1,1%,-69*,8,11,1%
O=C(Nc1ccc(Cl)cc1)Nc1ccc(N2CCC(C(F)(F)F)CC2)nc1,5%,1,-4,-3,7%
Cc1ccc(S(=O)(=O)N2CCCOC2CNC(=O)C(=O)NCc2cccs2)cc1 (centres undefined),?,1,-2,11,-26%
CCOC(=O)N1CCN(C(=O)c2cccn3c(=O)c4sccc4nc23)CC1,2.3µM*,37,0,-3,27%
Cc1c(C)c2ccc(OC(C)C(=O)N3CC[C@@]4(O)CCCC[C@H]4C3)cc2oc1=O (some centres undefined),9.3µM*,15,2,0,12%
O=c1c2ccccc2c(-c2ccc(O)cc2)nn1-c1cccc(C(F)(F)F)c1,?,?,-5,-5,9.3µM*
N#CCCN(NC1=NS(=O)(=O)c2ccccc21)C(=O)c1ccccc1Br,3.3µM*,/,-3,-2,15%
